Bioassay records: PubChem BioAssay, The Scripps Research Institute Molecular Screening Center
SF-1 inh = inhibitors of human SF-1, primary screen, cell-based, CHO-K1, Gal4-SF-1 LBD, luciferase luminescence; Steroidogenic factor 1 (Homo sapiens), Q13285; CHO-K1 Gal4-SF-1 LBD luciferase reporter; inhibition, % at 10 µM; hit rate 0.55% among 65,000; AID 525, 2006;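 active = inhibition above the mean inhibition of all tested compounds plus 3 SD, cut at about 48% in these data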;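 also: 0% = SF-1 transfected cells with DMSO and 100% = mock-transfected cells lacking SF-1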
Target sequence (Q13285 whole entry, looked up, the tested form may be a part): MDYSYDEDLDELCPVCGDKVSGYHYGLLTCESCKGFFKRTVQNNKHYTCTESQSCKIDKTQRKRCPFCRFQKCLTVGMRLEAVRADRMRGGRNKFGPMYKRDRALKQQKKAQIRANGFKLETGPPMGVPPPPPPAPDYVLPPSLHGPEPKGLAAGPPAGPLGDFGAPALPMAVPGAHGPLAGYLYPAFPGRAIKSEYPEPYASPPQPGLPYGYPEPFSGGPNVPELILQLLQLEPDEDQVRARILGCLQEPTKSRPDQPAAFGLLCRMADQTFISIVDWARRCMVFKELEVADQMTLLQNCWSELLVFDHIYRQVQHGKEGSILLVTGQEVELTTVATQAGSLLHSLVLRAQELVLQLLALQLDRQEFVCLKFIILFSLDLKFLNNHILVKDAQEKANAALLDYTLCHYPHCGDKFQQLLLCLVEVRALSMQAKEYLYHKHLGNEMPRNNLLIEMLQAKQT
Numbers without * were called inactive. Shown is part of a subset that was picked to be rich in hits.

SMILES	SF-1 inh
O=C(CCNc1ccccc1)c1ccc2c(c1)OCO2	-62
Cc1nc2ccc3nc(NC(=O)c4ccc(S(=O)(=O)N5CCOCC5)cc4)sc3c2s1	12
CCN1C=CC(=C2C(=O)c3ccccc3C2=O)C=C1	80*
CCOc1cc(N2CCOCC2)c(OCC)cc1NC(=O)CSc1cccc[n+]1[O-]	-8
COc1ccc(O)c(C(=O)CC(=O)c2ccc(F)cc2)c1	52*
CCOC(=O)Cn1c(-c2ccccn2)nc2ccccc21	7
OCCOCCNc1ncnc2c1cnn2-c1ccc(Cl)cc1	-64
Cc1onc(-c2ccccc2Cl)c1-c1nc(-c2ccccn2)no1	-7
Clc1ccc(-n2ncc3c(NCc4cccs4)ncnc32)cc1	-74
COC(=O)/C(=C1/Oc2cc(C)oc(=O)c2S1)C(F)(F)F	96*
c1ccc(CN2CCN(c3ncnc4c3[nH]c3ccccc34)CC2)cc1	50*
O=C(Nc1ccccc1)N(O)c1ccc(Cl)cc1	-58
O=C(Nc1ccc2c(c1)OCO2)c1cnn2cccnc12	-70
COc1ccc(-n2c(N)c(C(=O)NCc3ccco3)c3nc4ccccc4nc32)c(OC)c1	6
O=C(Nc1nc2ccccc2s1)c1ccc(Cl)s1	-98
O=C(NCCCn1ccnc1)C1c2ccccc2Oc2ccccc21	5
c1ccc(-c2noc(-c3ccc4c(c3)OCO4)n2)nc1	75*
CSc1nnc(-c2ccc(S(=O)(=O)N3CCOCC3)cc2)n1CC1CCCO1 (stereo not given)	-1
COc1ccc(C(=O)N2c3cc4c(cc3C(C)=CC2(C)C)OCO4)cc1	-14
Cc1nn(Cc2c(Cl)cccc2Cl)c(C)c1NC(=O)c1cc(C(C)C)on1	-19
CC1CCCN(c2ccc(C(=O)NCC3CCCO3)cn2)C1 (stereo not given)	-58
CCN(CC)Cc1c[nH]c2c(C(=O)OC)cccc12	-9
COc1ccc(C(=O)Nc2ccccc2-c2nnn(CC(=O)NCc3ccco3)n2)cc1	8
C=CS(=O)(=O)c1ccc(Oc2ccc(S(=O)(=O)C=C)cc2)cc1	97*
CN(Cc1nc(-c2ccccn2)no1)S(=O)(=O)c1ccc(Cl)cc1	-4
SMILES	SF-1 inh
Cc1ccc(-c2nsc3c(N4CCC(C(N)=O)CC4)ncnc23)cc1	49*
CSc1nc(-c2ccccc2)nc2[nH]ccc(=O)c12	-12
COC(=O)C1CCN(C(=O)NC(C)(C)C)CC1	18
CCOC(=O)c1cc2sccc2n1CCCN1C(=O)c2ccccc2C1=O	2
COc1cccc(C(=O)Cn2c(N3CCOCC3)nc3c2c(=O)n(C)c(=O)n3C)c1	-2
CC1CN(c2oc(Cc3cccc4ccccc34)nc2C#N)CC(C)O1 (stereo not given)	14
Clc1ccc2nc(N3CCCCC3)sc2c1	-65
O=C1NCCCC1C(=O)NCCN1C(=O)CCC1=O (stereo not given)	-16
N#C/C(=C\c1ccc(O)c(O)c1)C(=O)NCCCc1ccccc1	69*
O=C(CCCSc1nc2ccccc2[nH]1)NC1=NCCS1	12
CC(C)Cc1cc(C(=O)N2CCN(c3ccc(F)cc3)CC2)no1	-1
O=C(NCCc1ccccc1)c1cc(-c2ccc3c(c2)OCO3)on1	-8
CCCCN(CC)Cc1ccc(CNC(=O)Nc2ccc(OC)cc2OC)o1	-7
CC[C@H]1OC(=O)C[C@@H](O)[C@H](C)[C@@H](O[C@@H]2O[C@H](C)C[C@H](N(C)C)[C@H]2O)[C@@H](CC=O)C[C@@H](C)C(=O)C=C[C@]2(C)O[C@H]2[C@@H]1C	9
O=C(NCCC1=CCCCC1)NC1CCCCC1	-20
O=C(c1ccccc1)c1c[nH]c2cc3c(cc2c1=O)OCCO3	-50
CCOc1ccccc1C(=O)N1CCN(c2cccc(Cl)c2)CC1	55*
NC(=O)CS(=O)(=O)c1nc2ccccc2n1Cc1ccccc1F	10
CN(CC1CCCO1)S(=O)(=O)c1ccc(C(=O)Nc2nc(-c3ccccn3)cs2)cc1 (stereo not given)	70*
O=C(Nc1nc(-c2ccc3c(c2)OCO3)cs1)C1CC1	-51
O=C(NC1=NCCS1)C1COc2ccccc2O1 (stereo not given)	66*
Clc1ccc(-c2nc(-c3ccccn3)no2)cc1Cl	51*
O=C(CSc1cn(Cc2ccccc2)c2ccccc12)Nc1nccs1	-84
Cc1cnc(NC(=O)CSc2nnc(COc3c(C)cccc3C)o2)s1	1
CC1CCc2c(sc(NC(=O)c3noc4c3CCCC4)c2C(N)=O)C1 (stereo not given)	-50
SMILES	SF-1 inh
CCC(C)NC(=O)CCNS(=O)(=O)c1ccc(Br)cc1 (stereo not given)	1
CCCCS(=O)(=O)NC1=NCN(CCOC(=O)c2ccccc2)CN1	4
Nc1ncnc2c1ncn2C1CCC(CO)C(O)C1 (stereo not given)	-1
Cc1ccc(-c2nc(CS(=O)(=O)CC(=O)N3CC(C)CC(C)C3)c(C)o2)cc1 (stereo not given)	0
CC(C)CCn1c(Sc2nc3ccccc3s2)nc2c1c(=O)[nH]c(=O)n2C	12
Cc1ccc(-c2nc(NC(=O)CSc3nnnn3-c3ccccc3)ns2)cc1	27
CCOC(=O)Cc1cn2c(=O)cc(CSCC(=O)Nc3ccc(C)c(C)c3)nc2s1	-5
CCOC(=O)c1ccccc1NC(=O)COC(=O)C1=COCCO1	4
CC(=O)c1c(C)nc2nonc2c1N	4
CCCN1C=CC(=C2C(=O)c3ccccc3C2=O)C=C1	93*
CCOC(=O)C1CCN(c2cc(=O)n(C3CCCCC3)c(=O)[nH]2)CC1	-12
CC(=O)NC1Sc2ccccc2N=C1c1ccccc1 (stereo not given)	-59
Cc1ccc(N=Cc2ccc[nH]2)c(O)c1	-9
Cc1ccc2c(c1)[nH]c1c(N3CCN(Cc4ccccc4)CC3)ncnc12	50*
COc1ccc(-n2nnnc2SCC(=O)c2cc3ccccc3o2)cc1	-2
Cc1[nH]c2ccc(-c3nnc(SCC(=O)NCc4ccco4)n3Cc3ccccc3)cc2c1C	1
CS(=O)c1nc(-c2ccc(Br)cc2)cc(-c2ccccc2)c1C#N (stereo not given)	61*
COc1ccc2c(c1OC)C(=O)N(c1cccc(C(F)(F)F)c1)C2	-59
Oc1c(CN2CCCCC2)cc(Br)c2cccnc12	69*
CCCOCCOC(=O)c1[nH]c2c(c1C)C(=O)CC(c1cc(OC)ccc1OC)C2 (stereo not given)	31
O=C(C1CCCCC1)N1CCN(c2ncccn2)CC1	-4
O=C(CN1C(=O)CSC1=O)Nc1ccc(F)c(F)c1F	4
Cc1nn(-c2nc3ccccc3s2)c(N)c1-c1ccccc1	-60
c1ccc2c(-c3nc(-c4ccncc4)no3)cccc2c1	-74
CCOc1ccccc1C(=O)N1CCN=C1SC	6
SMILES	SF-1 inh
O=C(CCCC(=O)N(CC(=O)NC1CCCCC1)Cc1ccc2c(c1)OCO2)Nc1ccccn1	6
Cc1nn(-c2nc3ccccc3s2)c(N)c1Sc1ccc(F)cc1	-63
COC(=O)c1[nH]c2ccccc2c1NC(=O)CN1CCN(c2cccc(Cl)c2)CC1	-20
CC1(c2ccccc2)NC(=O)N(CCN2C(=O)c3ccccc3C2=O)C1=O (stereo not given)	-3
CCOc1cccc(-c2nnc(SCC(=O)Nc3ccc(OC)c(OC)c3)n2N)c1	11
CC(C)c1cc(C(=O)NC2CCCCC2)no1	-54
N=c1c2c3c(sc2nc2n1CCCCC2)CCCCC3	-12
CCOC(=O)c1sc(-c2ccc(OC)cc2)cc1N	-62
O=C(NCc1ccc(F)cc1)c1noc2c1CCCC2	3
Cc1ccc2cccc(OC(=O)c3ccc4c(c3)OCCO4)c2n1	-12
